# Screening results as filed in PubChem BioAssay.
# FBA Mtb inh: inhibits M. tuberculosis FBA enzyme. purified M. tuberculosis FBA, fluorescence read-out. inhibition, % at 1 µM. P9WQA3. 2.3% of 360,000 active; in the data active = inhibition above about 27%;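 also: 0% = vehicle and 100% = reference inhibitor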
# RecA intein inh: Mtb RecA intein splicing inhibition | cell-free RecA intein splicing, fluorescence | inhibition, % (no concentration beside the values) | 0.75% of 290,000 active | AID 2221; in the data active = inhibition above about 30%;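 also: 0% = vehicle wells and 100% = reference inhibitor control wells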
# Target sequence (P9WHJ3 whole entry, looked up): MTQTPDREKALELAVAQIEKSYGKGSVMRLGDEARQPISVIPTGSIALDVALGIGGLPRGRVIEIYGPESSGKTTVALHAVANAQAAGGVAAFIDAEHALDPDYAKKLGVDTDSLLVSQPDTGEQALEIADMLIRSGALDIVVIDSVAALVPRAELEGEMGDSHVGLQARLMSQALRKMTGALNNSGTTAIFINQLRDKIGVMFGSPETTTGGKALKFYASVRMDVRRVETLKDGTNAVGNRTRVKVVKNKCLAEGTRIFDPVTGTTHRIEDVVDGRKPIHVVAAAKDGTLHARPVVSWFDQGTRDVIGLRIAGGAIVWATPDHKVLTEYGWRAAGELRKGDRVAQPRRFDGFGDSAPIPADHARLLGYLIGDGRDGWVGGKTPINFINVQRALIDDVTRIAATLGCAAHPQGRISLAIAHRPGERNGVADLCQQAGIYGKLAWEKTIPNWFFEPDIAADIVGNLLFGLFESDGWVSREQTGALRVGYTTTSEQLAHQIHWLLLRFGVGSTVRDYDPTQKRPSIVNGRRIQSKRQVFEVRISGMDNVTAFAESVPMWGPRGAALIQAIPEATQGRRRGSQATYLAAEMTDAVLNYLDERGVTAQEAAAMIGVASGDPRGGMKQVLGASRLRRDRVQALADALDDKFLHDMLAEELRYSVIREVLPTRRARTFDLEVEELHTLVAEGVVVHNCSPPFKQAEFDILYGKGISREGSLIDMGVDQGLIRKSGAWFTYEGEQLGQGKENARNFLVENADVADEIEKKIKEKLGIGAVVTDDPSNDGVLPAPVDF
# GDH-TPI counter: inhibits GDH-TPI coupling enzymes, artifact for Mtb FBA screen. inhibition, % at 4.8 µM. GDH-TPI coupled enzyme counterscreen, NADH absorbance. 1.2% of 360,000 active; in the data active = inhibition above about 30%;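 also: 0% = DMSO wells and 100% = wells lacking the enzyme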
# Mtb betalactam: beta-lactam sensitization of Mtb H37Rv | M. tuberculosis H37Rv growth with meropenem, percent inhibition | inhibition, % at 25 µM | 0.27% of 330,000 active;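 also: growth measured after seven days incubation then overnight dye step; 0% = bacteria only wells and 100% = bacteria with antibiotic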
# UGM FP inh: inhibitors of M. tuberculosis UDP-galactopyranose mutase. P9WIQ1. purified UGM, fluorescence polarization probe displacement. inhibition, % at 10 µM. 0.06% of 320,000 active. AID 504406; in the data active = inhibition above about 10%, passing the limit was not always enough
# Rv3671c protease: Rv3671c (M. tuberculosis) protease inhibition | P9WHR9 | inhibition, % at 5.96 µM | 0.048% of 320,000 active; in the data active = inhibition above about 38%;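 also: extracellular domain of Rv3671c used as enzyme; 0% = enzyme with DMSO and 100% = no enzyme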
# GFP chromo cs: counter-screen: blocks GFP chromophore formation; shares compounds with RecA intein inh; cell-free GFP chromophore formation, fluorescence; EC50, µM; 83% of 2,100 active; AID 434968
# * = called active by the depositor; / = no result shown. The list is not random: actives were taken first. Their share in the collection is about 4%. Unless noted, no rule for the calls is given here.
SMILES,FBA Mtb inh,RecA intein inh,GDH-TPI counter,Mtb betalactam,UGM FP inh,Rv3671c protease,GFP chromo cs
N#CC1=C(N)Oc2n[nH]c(-c3ccccc3)c2C1c1ccsc1 (stereo not drawn),-2,86*,22,-9,-1,0,31*
CCc1nnc(NC(=O)c2nc(S(=O)(=O)Cc3ccccc3)ncc2Cl)s1,-1,66*,8,0,-1,-3,37*
COc1ccccc1C(=O)Nc1ccccc1SC(=O)c1ccccc1OC,0,-2,-4,5,1,-4,/
CC(C)CCn1c(Sc2nc3ccccc3o2)nc2c1c(=O)[nH]c(=O)n2C,-2,31*,-4,4,-1,-11,5*
CN(C)CCC[C@]1(c2ccc(F)cc2)OCc2cc(C#N)ccc21,-3,0,1,-4,-2,4,/
Cc1[nH][nH]c(=O)c1C(c1ccc(-c2ccc(F)cc2)o1)c1c(C)[nH][nH]c1=O,-8,97*,4,17,0,-132,0.58*
C=CCN1C(=O)C(CC(=O)O)SC1=Nc1cccc([N+](=O)[O-])c1 (stereo not drawn),2,/,1,-8,1,-6,/
CSc1nc(=S)n(-c2ccc([N+](=O)[O-])cc2)c(C)c1C(C)=O,0,35*,9,-9,2,-2,>38
Cc1ccc2cccc(OCC(=O)Nc3ccc(N4CCOCC4)cc3)c2n1,2,-4,6,10,-2,2,/
O=C1Cc2ccccc2C(=O)N1Cc1ccccc1,4,90*,13,-8,4,-52,1.9*
C=CC(=O)N1C/C(=C/c2ccc(Cl)cc2)C(=O)/C(=C\c2ccc(Cl)cc2)C1,0,/,22,/,/,/,/
C=CCn1c(=O)[nH]c2cc(C(=O)N3CCN(c4cccc(Cl)c4)CC3)ccc2c1=O,0,-1,2,59,0,-15,/
O=C1Cc2ccccc2C(=O)N1c1ccccc1,-4,1,-5,-1,-2,2,/
Cc1ccc(S(=O)(=O)N2CCN(S(=O)(=O)N3CCCCC3)CC2)cc1,1,-3,-9,-3,-4,9,/
Cc1cc(C(=O)c2ccccc2)c(NC(=O)CCl)s1,-3,58*,6,99,0,-7,17*
N#Cc1cc2cc3c(cc2nc1SCC(=O)N1CCCC1)OCCO3,3,1,6,-9,-2,8,/
CCCCCCCCCCCCCCCC[N+](C)(C)C,2,36*,-8,62,-3,10,23*
COc1cc(NCCCC(C)N)c2ncccc2c1 (stereo not drawn),3,88*,-1,/,/,/,10*
Nc1ccc(O)c2ccccc12,/,88*,/,100,4,-31,11*
CC[C@@H]1C(c2cccc(C)c2)=NN(c2ccccc2)[C@H]1C(=O)N1CCOC1=O,4,/,10,/,/,/,/
COc1ccc(C#Cc2c(-c3ccccc3)n(C)c3ccccc23)cc1,10,/,12,-4,-1,-8,/
O=C(CSc1nnc(Cc2ccccc2)o1)Nc1cccc(F)c1,0,43*,12,0,-2,-4,>38
CCC(CC)C(=O)NCCc1ccc(F)cc1,-3,-1,-6,-1,-2,-2,/
Cc1ccc(NC2=C/C(=N/S(=O)(=O)c3cccs3)c3ccccc3C2=O)cc1,0,31*,0,71,1,-77,0.14*
CN(C)c1cc(-c2ccc(Cl)c(Cl)c2)oc(=O)c1Cl,-3,1,0,-2,5,-10,/
SMILES,FBA Mtb inh,RecA intein inh,GDH-TPI counter,Mtb betalactam,UGM FP inh,Rv3671c protease,GFP chromo cs
Cc1ccc(S(=O)(=O)N2CCN(C(=O)c3cccs3)CC2)cc1C,-2,8,-4,-2,0,3,/
CCC1CCCCN1C(=O)COc1ccc2c3c(c(=O)oc2c1)CCC3 (stereo not drawn),23,/,9,-2,-1,2,/
Cc1cc(=O)n(C2CCS(=O)(=O)C2)[nH]1 (stereo not drawn),2,93*,-4,-4,3,-216,3.8*
CC(=O)N(C1=C(N)C(=O)c2ccccc2C1=O)c1ccccc1,-3,87*,-2,-6,-2,-35,4.3*
CCOC(=O)C1CCCN(S(=O)(=O)c2ccc3c(c2)N(C)C(=O)CC(=O)N3C)C1 (stereo not drawn),-2,-1,9,0,-1,3,/
CC(C)c1[nH]nc2c1C(c1cccs1)C(C#N)=C(N)O2 (stereo not drawn),-2,62*,-10,-10,1,-5,28*
Cc1ccc(C(=O)c2coc3cc([N+](=O)[O-])c(O)c([N+](=O)[O-])c23)cc1,-10,34*,21,6,3,-2,37*
CCCC(=O)OCCNc1cc(Sc2nc3ccccc3[nH]2)c2nonc2c1[N+](=O)[O-],-6,96*,16,100,-1,1,0.96*
CN(C)CCn1c2c(c(SCC(=O)Nc3cccc(C(F)(F)F)c3)nc1=O)CCCC2,5,3,12,-7,1,-1,/
O=c1c(Cl)c(Cl)cnn1Cc1ccccc1Cl,/,38*,/,93,0,-2,20*
CCCCCCN(C(=O)CCl)c1ccccc1,2,54*,-8,99,1,2,19*
Cc1[nH]nc2c1C1(CCC3(CC1)OCCO3)C(C#N)=C(N)O2,0,74*,2,-2,2,5,>38
CC(C)Cn1c(N)c(S(=O)(=O)c2cccs2)c2nc3ccccc3nc21,142*,47*,23,/,/,/,29*
COc1ccc(C(=O)NCC(=O)N2CCNC(=O)C2)cc1OC,1,-1,1,13,3,4,/
COc1cc(C=O)ccc1OS(=O)(=O)c1ccc(NC(C)=O)cc1,-5,-4,-3,-5,-1,-3,/
COCCCNC(=S)NNC(=O)c1ccc2c(c1)OCO2,0,-1,-6,-4,0,-6,/
O=C1NC(NS(=O)(=O)c2ccccc2)(C(F)(F)F)C(=O)N1CCc1ccccc1 (stereo not drawn),-6,8,-1,-6,3,2,/
CC1Cc2ccccc2N1C(=O)c1cc2c(=O)n3ccccc3nc2n1C (stereo not drawn),4,-6,8,5,3,0,/
Cc1ccc(CNC(=O)c2ccc(N(C)S(=O)(=O)c3ccccc3)cc2)cc1,0,37*,11,0,-3,0,>38
Cc1ccc2oc(C(=O)Nc3nnc(C)s3)c(C)c2c1,-1,-1,14,2,3,5,/
COc1ccc(S(=O)(=O)N2CCCC2)c2ccccc12,1,1,-9,2,1,2,/
O=C1CCCC(O)=C1C(C#Cc1ccccc1)C1=C(O)CCCC1=O,-5,30*,9,0,4,6,12*
